# Results filed as inconclusive are left out. Where a call stands in place of a potency, no number is given. The source made the active and inactive calls. Calls follow the shape of the dose curve; as a rule, active = well fitted activation curve with a large enough effect; inconclusive = small, poorly fitted or top-dose-only effect; inactive = flat fitted curve, though single readings scatter.
# Assay: Primary redox qHTS assay for identification of artifact compounds. (AID 1845223)
# Details: Amplex Red/HRP redox cycling with DTT, fluorescence; series mostly up to 53.8 µM
# Procedure, shortened: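 Redox-cycling detection via DTT (250 uM final) oxidation coupled to Amplex Red (25 uM)/HRP (250 mU/mL) in HBSS. 15 min preincubation plus 30 min after DTT, room temperature. Ex/Em 525/598 nm; 4-parameter Hill fit against DMSO and 10 uM DA3003.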
row,Structure (SMILES),Potency
1,CN1CCN(c2ccc(C(=O)Nc3n[nH]c4ccc(Cc5cc(F)cc(F)c5)cc34)c(NC3CCOCC3)c2)CC1,inactive
2,CCOCCn1nc(CC)c2nc(N3CCC(C(=O)O)CC3)nc(Nc3cc(C)ccn3)c21,inactive
3,CC[C@@H](N)CNc1ccnc(-c2cc(-c3cnn(C)c3)ccc2O)n1,inactive
4,Cc1cc(C(N)=O)ccc1-n1c(CCC(=O)O)ccc1-c1ccc(-n2ccnc2)cc1,inactive
5,O=C(O[C@H]1[C@@H]2C=CO[C@@H](O[C@@H]3O[C@H](CO)[C@@H](O)[C@H](O)[C@H]3O)[C@@H]2[C@@]2(CO)O[C@@H]12)c1ccccc1,inactive
6,CC(C)(C)NCCCNC(=O)c1cccc(Br)c1,inactive
7,C/C=C/c1ccc(O[C@@H]2O[C@H](CO)[C@@H](O)[C@H](O)[C@H]2O)c(OC)c1,inactive
8,Nc1nc(-n2cc(C(=O)O)c(=O)c3cc(F)c(N4CC(O)C4)c(Cl)c32)c(F)cc1F,inactive
9,Cc1cccc(/C=N/Nc2cc(N3CCOCC3)n3nc(-c4ccncc4)cc3n2)c1,inactive
10,CC1C(=O)CC2C3CCC(C(=O)O)C12CC3(C)CO (stereo not drawn),inactive
11,CC(=O)CCC1=C(C)C(O[C@@H]2O[C@H](CO)[C@@H](O)[C@H](O)[C@H]2O)C(O)CC1(C)C (stereo partly drawn),inactive
12,CC1CC[C@]2(C(=O)O)CC[C@]3(C(=O)O)C(=CCC4[C@@]5(C)CC[C@H](OC6OC(C)C(O)C(OC7OC(CO)C(O)C(O)C7O)C6O)C(C)(C)C5CC[C@]43C)C2C1C (stereo partly drawn),inactive
13,CC(Cc1cc2c(c(C(N)=O)c1)N(CCCO)CC2)NCCOc1ccccc1OCC(F)(F)F (stereo not drawn),inactive

# From PubChem BioAssay (NCATS)
